An excerpt weighted towards active compounds, which were near 2.4% of everything screened.
D2 PAM-1 – potentiates the human D2 dopamine receptor allosterically; P14416; DiscoveRx D2 beta-arrestin cells, luminescence, 90 min; 100% = 57 uM dopamine signal; potentiation, % (concentration not given with the values); actives 0.23% (n = 360,000); AID 624464; in the data active = potentiation above about 50%; inconclusive = mostly about 30% to 49%
Target sequence (P14416 whole entry, looked up): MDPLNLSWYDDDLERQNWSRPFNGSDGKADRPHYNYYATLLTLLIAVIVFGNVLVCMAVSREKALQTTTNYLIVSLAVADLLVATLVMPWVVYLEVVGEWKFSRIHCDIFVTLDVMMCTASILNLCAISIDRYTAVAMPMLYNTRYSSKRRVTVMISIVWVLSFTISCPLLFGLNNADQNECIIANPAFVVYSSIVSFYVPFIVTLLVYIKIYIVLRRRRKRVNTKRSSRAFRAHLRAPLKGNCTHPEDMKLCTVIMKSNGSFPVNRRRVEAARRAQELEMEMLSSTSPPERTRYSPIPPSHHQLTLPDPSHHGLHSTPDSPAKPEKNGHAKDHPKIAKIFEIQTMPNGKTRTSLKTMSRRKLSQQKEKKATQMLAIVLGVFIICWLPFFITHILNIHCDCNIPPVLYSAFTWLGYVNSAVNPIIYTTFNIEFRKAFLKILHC
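PathHunter D2 cells, attached overnight at 37 deg C, received compound in DMSO plus dopamine at EC20 (50 nM final) for 90 min at 37 deg C. Beta-arrestin recruitment was read as luminescence after 1 h with detection reagent at ambient temperature.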
D2 ag-1 – activates the human D2 dopamine receptor; activation, % at 2 µM; HEK293 T-REx D2 cells, calcium flux agonist mode; P14416; actives 0.53% (n = 340,000);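 active = activation over 3 SD above normal in the single-dose calcium agonist read, cut at about 30% in these data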; also: 0% is about no effect
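Agonism is scored from calcium flux in a force-coupled, inducible HEK293 cell line expressing D2, read kinetically for 180 s after compound addition against dopamine controls.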
D2 PAM-2 – D2 dopamine receptor (human) potentiation; P14416; HEK293 T-REx D2, calcium flux, EC20 dopamine potentiation; potentiation, % at 10 µM; actives 0.34% (n = 340,000);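 active = potentiation over 3 SD above the plate norm, cut at about 30% in these data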; also: 0% is about no effect
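Potentiation of an EC20 dopamine calcium response is measured in a force-coupled, tetracycline-inducible Hek293 Trex D2 line. Compound-only kinetic reads over 180 s flag agonists before dopamine addition.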
D2 ag-2 – activates the human D2 dopamine receptor. P14416. DiscoveRx PathHunter D2 beta-arrestin, luminescence, 90 min; 100% = 57 uM dopamine signal. activation, % (concentration not given with the values). actives 0.084% (n = 360,000). AID 624465; in the data active = activation above about 40%; inconclusive = between about 15% and that limit
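DiscoveRx PathHunter D2 beta-arrestin cells (2,100/well) attached overnight, then compound-stimulated 90 min at 37 C in HBSS/10 mM HEPES/0.1% Tween-20 buffer; beta-galactosidase complementation read by luminescence after 1 h at ambient temperature. Dopamine 57 uM final (EC100) as control.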
D2 antagonist – D2 dopamine receptor (human) antagonism; inhibition, % at 10 µM; actives 2% (n = 340,000); HEK293 TREx D2 cells, calcium flux, dopamine EC80; AID 485344; P14416; in the data active = inhibition above about 30%; inactive = below that, where a call was filed; also: 0% is about no effect
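In this primary screen, negative modulation is detected by tracking calcium flux after an EC80 dopamine challenge in inducible HEK293 T-REx D2 cells preexposed to test compound for 180 s.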
Starred values were filed as active, the others as inactive; ? = inconclusive; nt = not tested or not shown.

SMILES	D2 PAM-1	D2 ag-1	D2 PAM-2	D2 ag-2	D2 antagonist
Cc1cc(C)c2[nH]c(=O)c(C(c3nnnn3CC3CCCO3)N3CCC(C)CC3)cc2c1 (stereo unspecified)	-25.6	-0.1	0.9	-1.9	37.3*
COc1cc2c(cc1OC)CN(C(=O)CSc1ccc(F)cc1)CC2	5.7	0.3	-15.1	-0.9	61.3*
CN(C)S(=O)(=O)c1ccc(Cl)c(NC(=O)CN2CCC(Cc3ccccc3)CC2)c1	-25.5	-4.6	-10.3	1.9	42.3*
CCN(CC)CCOC(=O)c1ccc(NC(=O)CSc2nnc(-c3cccs3)n2CC)cc1	74.3*	nt	nt	12.5	nt
O=C(Cc1c(F)cccc1Cl)Nc1cccc(S(=O)(=O)NC2=NCCCCC2)c1	-25.4	0.0	3.6	-1.1	31.1*
O=C(CCn1c(=O)sc2ccccc21)NCCC1=CCCCC1	-19.2	-3.0	-39.5	-2.4	37.5*
COc1ccc(NC2c3ccccc3C(=O)N2c2ccccn2)cc1 (stereo unspecified)	2.4	-1.3	-4.3	-2.2	41.1*
N=c1oc2ccc(Br)cc2cc1C(=O)NCc1ccc(F)cc1	-8.5	-0.5	-3.6	-3.8	8.5
CCC1CCCCN1C(=S)NC(=O)c1cccc([N+](=O)[O-])c1 (stereo unspecified)	-4.3	0.9	-3.3	-2.4	16.5
CCN(C(=O)COC(=O)c1cc(=O)[nH]c2ccccc12)c1c(N)n(Cc2ccccc2)c(=O)[nH]c1=O	-3.5	nt	nt	-3.8	nt
N=c1nc2n(cc1F)C1OC(CO)C(O)C1O2 (stereo unspecified)	-12.9	nt	nt	-5.9	nt
COCCC1CCCCN1C(=O)c1cccc(OC2CCN(C3CCCC3)CC2)c1 (stereo unspecified)	-7.9	-0.8	2.1	1.7	-19.2
COc1ccc2c3c(cccc13)C(=O)CC2	-7.9	49.1*	-10.5	-3.6	-15.1
CCc1ccc(S(=O)(=O)N2CCCC(N3CCN(c4ccc(OC)cc4)CC3)C2)cc1 (stereo unspecified)	-26.4	0.0	-2.8	-4.6	-21.3
Nc1cc(N)nc(SCc2ccccc2)n1	-0.5	-0.1	-11.2	-0.3	-13.8
COc1ccc(C)cc1NC(=O)c1ccc(CN2CCc3ccccc3C2)cc1	-14.0	1.3	-12.5	-0.7	26.4
CS(=O)(=O)Oc1ccc2c(c1)O/C(=C\C=C\c1ccccc1)C2=O	-2.8	3.4	-3.2	2.5	37.5*
O=C(Oc1ccccc1Cl)c1ccc2c(=O)n3c(nc2c1)CCC3	-11.5	0.1	19.4	10.3	7.8
COc1ccc(NC(=O)C2CCN(C3=NS(=O)(=O)C(c4ccc(C)c(C)c4)=C3C)CC2)c(OC)c1	nt	-1.1	nt	nt	nt
O=C(CSc1oc(-c2ccco2)nc1S(=O)(=O)c1ccc(Cl)cc1)c1ccc(Cl)cc1	nt	-0.6	22.6	nt	nt
O=C(NC(c1ccc(F)cc1)c1ccc2ccccc2n1)C1CCN(Cc2cccc(C(F)(F)F)c2)CC1 (stereo unspecified)	-17.1	nt	nt	-3.1	nt
CC(NC(=O)Cn1cnnn1)c1cccc(C(F)(F)F)c1 (stereo unspecified)	-4.4	-2.0	37.9*	0.8	-18.1
COc1cccc(NC(=S)N2CCN(c3ccccn3)CC2)c1	4.1	31.6*	-8.8	?	-8.2
C[C@H](CO)N1C[C@H](C)[C@@H](CN(C)C(=O)NC2CCCCC2)Oc2c(NC(=O)Cc3ccccc3)cccc2C1=O	-3.4	nt	nt	-5.9	nt
COc1ccc(CCC(C)NC2C3CC4CC(C3)CC2C4)cc1 (stereo unspecified)	-15.4	0.8	-18.2	-1.2	40.0*
SMILES	D2 PAM-1	D2 ag-1	D2 PAM-2	D2 ag-2	D2 antagonist
CCN1C(=O)[C@H]2[C@@H](c3ccc(-c4ccc(Cl)c(Cl)c4)c(OC)c3)N[C@@](Cc3ccccc3)(C(=O)OC)[C@H]2C1=O	-6.4	0.2	10.9	-0.6	12.7
COc1ccc(C(=O)NCC2OCCc3ccccc32)cc1 (stereo unspecified)	-12.6	0.9	5.5	-0.8	-28.9
O=[N+]([O-])c1ccccc1-c1ccc(CN2CCN(c3ccccc3)CC2)o1	-18.0	22.8	-21.5	?	52.3*
Cc1cccc(C)c1NC(=O)CN1C(=O)S/C(=C\c2cccn2C)C1=O	3.2	0.3	1.0	0.9	30.1*
CCOC(=O)C1CCN(Cc2cc(C(C)C)c(O)c(C(C)C)c2)CC1	-17.9	21.6	-20.6	-13.0	44.9*
Cc1ccc(C)c(N2CCN(C(=O)CN3C(=S)NC(C)(C)CC3C)CC2)c1 (stereo unspecified)	-3.3	4.7	1.6	2.1	41.5*
CCn1c(NCc2ccccn2)nc2c1c(=O)n(C)c(=O)n2C	13.5	0.0	63.4*	-1.2	0.8
O=C(OCn1nnc2ccccc2c1=O)c1cc2ccccc2o1	-4.6	0.6	8.2	-0.1	68.6*
CCOc1ccc(S(=O)(=O)N2CCC(n3c(C)nc4cccnc43)CC2)cc1	nt	1.5	6.3	nt	nt
CC(=O)c1ccc(OCC(O)CN2CCN(S(=O)(=O)c3c(C)cc(C)cc3C)CC2)cc1 (stereo unspecified)	-6.3	0.7	1.8	1.0	-0.2
Cc1cc2oc(=O)cc(CN3CCOCC3)c2c(C)c1Cl	1.8	-0.1	0.9	0.0	6.7
O=C(CN1CCN(c2ccccc2O)CC1)NC(c1ccccc1)c1ccccc1	-32.9	-0.9	-24.0	-3.0	64.1*
Cc1ccc(C(=O)N2[C@@H]3CN(C)C(=O)[C@@]2(C)[C@H]2C(=O)N(C)C(=O)[C@@H]32)cc1	-7.1	nt	nt	-0.2	nt
Cc1ccc(NC(=O)c2cc(=O)n(Cc3ccccc3)c(=O)[nH]2)cc1C	-5.0	nt	9.5	2.9	33.7*
CCOc1ccc(OCCSc2ccc(S(=O)(=O)N3CCN(C)CC3)cn2)cc1	0.9	0.5	-1.1	-1.7	30.3*
O=C(c1cccc(COc2cccc3ccccc23)c1)N1CCCC1	7.3	0.7	48.4*	0.8	-20.9
CSCCC(NC(=O)c1ccccc1)C(=O)NC1CC1 (stereo unspecified)	-16.0	-0.5	-0.8	-2.9	11.4
Cc1ccc(Cl)cc1N1CCN(CCNC(=O)Nc2ccccc2Cl)CC1	nt	0.5	-26.5	nt	nt
O=S(=O)(c1ccccc1)c1nc(-c2ccc(Cl)cc2Cl)oc1N1CCCCCC1	nt	-0.1	-11.4	nt	nt
Cc1cc(C)c(-c2cc(C(F)(F)F)no2)c(=O)[nH]1	1.1	2.3	-10.4	2.5	32.3*
COC(=O)Nc1ccc(S(=O)(=O)N2CCC(C(=O)NCc3ccc4c(c3)OCO4)CC2)cc1	-1.6	nt	nt	-1.7	nt
CC(CCN1CCN(c2ccc(F)cc2)CC1)c1ccccc1 (stereo unspecified)	-32.6	1.5	-21.3	-4.9	87.7*
O=c1cc(CN2CCN(C/C=C/c3ccccc3)CC2)c2cc(O)ccc2o1	-27.0	0.7	-21.6	1.4	82.5*
CC(Oc1ccc2ccc(=O)oc2c1)C(=O)N1CCOCC1 (stereo unspecified)	-2.6	-0.1	-8.8	-1.3	-0.1
Cc1cc(C)c(NC(=O)CN2C(=O)CCn3nc(-c4cccn4C)cc32)c(C)c1	nt	0.8	3.5	nt	nt
COc1ccc(COc2ccccc2C(=O)NCc2ccccc2)cc1F	-9.2	-0.7	2.1	5.3	41.5*

Source: PubChem BioAssay
